These results are taken from the supplement of paper PMC12645437, “Orthogonal IMiD-Degron Pairs Induce Selective Protein Degradation in Cells” (ACS Chemical Biology, 2025).

This assay deals with T1, CRBN, Q96SW2.
T1 chain: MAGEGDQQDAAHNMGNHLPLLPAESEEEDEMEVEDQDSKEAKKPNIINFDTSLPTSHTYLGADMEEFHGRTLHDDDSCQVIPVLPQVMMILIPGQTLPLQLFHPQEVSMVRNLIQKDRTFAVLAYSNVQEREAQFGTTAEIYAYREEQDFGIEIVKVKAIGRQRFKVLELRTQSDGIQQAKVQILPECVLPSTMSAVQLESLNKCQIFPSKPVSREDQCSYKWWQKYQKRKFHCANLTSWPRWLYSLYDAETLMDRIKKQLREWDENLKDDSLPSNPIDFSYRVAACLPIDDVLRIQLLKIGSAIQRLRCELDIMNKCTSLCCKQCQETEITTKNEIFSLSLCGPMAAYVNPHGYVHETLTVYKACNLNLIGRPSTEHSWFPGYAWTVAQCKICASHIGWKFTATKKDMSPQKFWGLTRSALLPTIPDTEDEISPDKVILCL
Description: log2 fold change of degron read counts, EGFP-low vs EGFP+ sorted cells (limma voom), compound-induced degradation; higher = more compound-induced degradation of the degron-EGFP fusion; degrons are variants of IKZF1/3 zinc finger 2; compound dose not given here. The note with it: Jurkat, 18 h. As to the method:
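Pooled library of 8380 IKZF3 ZF2 degron mutants (positions 146-167 varied within the IKZF3 130-189 degron; only the varied core is printed, flanks not printed) fused to EGFP with IRES-mCherry, lentivirally expressed in Jurkat cells. mCherry+ cells were treated with one IMiD compound for 18 h (dose not stated) and FACS-sorted into EGFP-low and EGFP+ populations. Degron sequences were counted by NGS, and log2FC (EGFP-low vs EGFP+) was estimated by limma voom over 3 biological replicates.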

The mark [1] stands for this setting: compound: compound 19 (5-tert-butyl-thalidomide).
Setting [2] is: compound: compound 22 (5-morpholino-thalidomide).
Where [3] appears, read: compound: compound 33 (diphenyl IMiD analogue).

Over roughly 8,300 sequences, “log2 fold change of degron read counts, EGFP-low vs EGFP+ sorted cells (limma voom), compound-induced degradation” has its median near -1.1; the highest 2% begin near 3.2. This is one part of a sample in which the highest values are shown more often than they occur.
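Note: pooled lentiviral library of zinc finger degron-EGFP fusions in mCherry-positive Jurkat cells, FACS-sorted after compound exposure, with degron abundance counted by next-generation sequencing.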

For the sequence FRCDQCGAHFTQKGNLLRHIKL [46F_47R_49D_50Q_52G_53A_54H_55F_67L_, Q9UKT9], the “log2 fold change of degron read counts” value reads like this: under setting [1], -2.76; under setting [2], -2.89; under setting [3], -2.01; (compound: thalidomide) -2.48.

With FKCEICGAEFTQKGNLLRHIKL [46F_47K_49E_50I_52G_53A_54E_55F_67L_, Q9UKT9], the “log2 fold change of degron read counts” value runs as follows: under setting [1], -0.284; under setting [2], -2.59; under setting [3], -3.54; (compound: thalidomide) -0.121.

For FCCNICGARFTQKGNLLRHIKL [46F_47C_49N_50I_52G_53A_54R_55F_67L_, Q9UKT9], the “log2 fold change of degron read counts” value was 1.4 under setting [1], 1.76 under setting [2], 0.552 under setting [3] and 1.57 (compound: thalidomide).

For the sequence FNCDICGAPFTQKGNLLRHIKL [46F_47N_49D_50I_52G_53A_54P_55F_67L_, Q9UKT9], the “log2 fold change of degron read counts” value was 2.68 under setting [1], 1.25 under setting [2], -0.682 under setting [3] and -0.153 (compound: thalidomide).

FDCDICGAPFTQKGNLLRHIKL [46F_47D_49D_50I_52G_53A_54P_55F_67L_, Q9UKT9]: the “log2 fold change of degron read counts” value under setting [1] was 0.272, the “log2 fold change of degron read counts” value under setting [2] is -1.45, the “log2 fold change of degron read counts” value under setting [3] is -1.51 and the “log2 fold change of degron read counts” value (compound: thalidomide) was -0.767.

As to FGCDICGAPFTQKGNLLRHIKL [46F_47G_49D_50I_52G_53A_54P_55F_67L_, Q9UKT9], the “log2 fold change of degron read counts” value reads like this: under setting [1], 0.329; under setting [2], -0.821; under setting [3], -1.38; (compound: thalidomide) -1.4.

On to FACDICGAPFTQKGNLLRHIKL [46F_47A_49D_50I_52G_53A_54P_55F_67L_, Q9UKT9], for which the “log2 fold change of degron read counts” value reads like this: under setting [1], 3.46; under setting [2], 1.66; under setting [3], -0.501; (compound: thalidomide) 0.383.

For FECDICGAPFTQKGNLLRHIKL [46F_47E_49D_50I_52G_53A_54P_55F_67L_, Q9UKT9], the “log2 fold change of degron read counts” value by setting is: under setting [1], 1.27; under setting [2], -1.62; under setting [3], -0.0281; (compound: thalidomide) 0.305.

As for FMCDICGAPFTQKGNLLRHIKL [46F_47M_49D_50I_52G_53A_54P_55F_67L_, Q9UKT9], the “log2 fold change of degron read counts” value by setting is: under setting [1], 2.71; under setting [2], 3.25; under setting [3], 3.03; (compound: thalidomide) 1.89.

For FSCDICGAPFTQKGNLLRHIKL [46F_47S_49D_50I_52G_53A_54P_55F_67L_, Q9UKT9], the “log2 fold change of degron read counts” value is, setting by setting: under setting [1], 2.36; under setting [2], 1.62; under setting [3], 0.275; (compound: thalidomide) 0.668.

With FKCDICGAPFTQKGNLLRHIKL [46F_47K_49D_50I_52G_53A_54P_55F_67L_, Q9UKT9], the “log2 fold change of degron read counts” value was 1.21 under setting [1], 0.288 under setting [2], -1.35 under setting [3] and 1.02 (compound: thalidomide).

Regarding FRCDICGAPFTQKGNLLRHIKL [46F_47R_49D_50I_52G_53A_54P_55F_67L_, Q9UKT9], the “log2 fold change of degron read counts” value reads like this: under setting [1], 3.17; under setting [2], 3.53; under setting [3], 3.32; (compound: thalidomide) 3.52.

Consider FLCDICGAPFTQKGNLLRHIKL [46F_47L_49D_50I_52G_53A_54P_55F_67L_, Q9UKT9], for which the “log2 fold change of degron read counts” value runs as follows: under setting [1], 1.62; under setting [2], 2.15; under setting [3], 2.03; (compound: thalidomide) 1.99.

Turning to FTCDICGAPFTQKGNLLRHIKL [46F_47T_49D_50I_52G_53A_54P_55F_67L_, Q9UKT9], the “log2 fold change of degron read counts” value reads like this: under setting [1], 2.1; under setting [2], 2.86; under setting [3], 1.41; (compound: thalidomide) 1.93.

Regarding FICDICGAPFTQKGNLLRHIKL [46F_47I_49D_50I_52G_53A_54P_55F_67L_, Q9UKT9], the “log2 fold change of degron read counts” value under setting [1] amounted to 1.26, the “log2 fold change of degron read counts” value under setting [2] was 3.46, the “log2 fold change of degron read counts” value under setting [3] worked out at 2.32 and the “log2 fold change of degron read counts” value (compound: thalidomide) was 2.47.

In the case of FSCDVCGAEFTQKGNLLRHIKL [46F_47S_49D_50V_52G_53A_54E_55F_67L_, Q9UKT9], the “log2 fold change of degron read counts” value is -0.733 under setting [1], -1.36 under setting [2], -1.13 under setting [3] and -1.96 (compound: thalidomide).

On to FNCNICGANFTQKGNLLRHIKL [46F_47N_49N_50I_52G_53A_54N_55F_67L_, Q9UKT9], for which the “log2 fold change of degron read counts” value runs as follows: under setting [1], 0.662; under setting [2], -0.0154; under setting [3], -0.393; (compound: thalidomide) -0.94.

As for FGCDQCGARFTQKGNLLRHIKL [46F_47G_49D_50Q_52G_53A_54R_55F_67L_, Q9UKT9], the “log2 fold change of degron read counts” value under setting [1] is -1.28, the “log2 fold change of degron read counts” value under setting [2] was -2.53, the “log2 fold change of degron read counts” value under setting [3] is -2.52 and the “log2 fold change of degron read counts” value (compound: thalidomide) was -1.78.

Consider FKCEICGRWFTQKGNLLRHIKL [46F_47K_49E_50I_52G_53R_54W_55F_67L_, Q9UKT9], for which the “log2 fold change of degron read counts” value was -2.8 under setting [1], -3.25 under setting [2], -3.01 under setting [3] and -2.58 (compound: thalidomide).

FWCNQCGRHFTQKGNLLRHIKL [46F_47W_49N_50Q_52G_53R_54H_55F_67L_, Q9UKT9]: the “log2 fold change of degron read counts” value by setting is: under setting [1], -1.56; under setting [2], -1.46; under setting [3], -1.56; (compound: thalidomide) -1.55.

For FACPQCGAVFTQKGNLLRHIKL [46F_47A_49P_50Q_52G_53A_54V_55F_67L_, Q9UKT9], the “log2 fold change of degron read counts” value by setting is: under setting [1], 0.29; under setting [2], -1.36; under setting [3], -0.148; (compound: thalidomide) -1.43.

Take FVCPICGHGFTQKGNLLRHIKL [46F_47V_49P_50I_52G_53H_54G_55F_67L_, Q9UKT9]: the “log2 fold change of degron read counts” value is, setting by setting: under setting [1], -2.33; under setting [2], -2.2; under setting [3], -1.88; (compound: thalidomide) -0.905.

For the sequence FLCEQCGAEFTQKGNLLRHIKL [46F_47L_49E_50Q_52G_53A_54E_55F_67L_, Q9UKT9], the “log2 fold change of degron read counts” value was -2.34 under setting [1], -3.65 under setting [2], -2.09 under setting [3] and -1.63 (compound: thalidomide).

For FQCPQCGAYFTQKGNLLRHIKL [46F_47Q_49P_50Q_52G_53A_54Y_55F_67L_, Q9UKT9], the “log2 fold change of degron read counts” value runs as follows: under setting [1], -1.88; under setting [2], -1.45; under setting [3], -0.995; (compound: thalidomide) 1.25.

Turning to LMCPICGFVCTQKGNLLRHIKL [46L_47M_49P_50I_52G_53F_54V_55C_67L_, Q9UKT9], the “log2 fold change of degron read counts” value under setting [1] was -0.234, the “log2 fold change of degron read counts” value under setting [2] was 0.389, the “log2 fold change of degron read counts” value under setting [3] was found to be 2.08 and the “log2 fold change of degron read counts” value (compound: thalidomide) was 1.67.

Take LQCPICGFVCTQKGNLLRHIKL [46L_47Q_49P_50I_52G_53F_54V_55C_67L_, Q9UKT9]: the “log2 fold change of degron read counts” value reads like this: under setting [1], 0.325; under setting [2], 2.16; under setting [3], 1.88; (compound: thalidomide) 3.76.

LCCPICGFVCTQKGNLLRHIKL [46L_47C_49P_50I_52G_53F_54V_55C_67L_, Q9UKT9]: the “log2 fold change of degron read counts” value was 1.01 under setting [1], 1.57 under setting [2], 2.59 under setting [3] and 2.1 (compound: thalidomide).

In the case of LGCPICGFVCTQKGNLLRHIKL [46L_47G_49P_50I_52G_53F_54V_55C_67L_, Q9UKT9], the “log2 fold change of degron read counts” value by setting is: under setting [1], 3.04; under setting [2], 1.82; under setting [3], 1.33; (compound: thalidomide) 0.747.

LTCPICGFVCTQKGNLLRHIKL [46L_47T_49P_50I_52G_53F_54V_55C_67L_, Q9UKT9]: the “log2 fold change of degron read counts” value reads like this: under setting [1], 0.397; under setting [2], 1.59; under setting [3], 2.08; (compound: thalidomide) 2.24.

On to LYCPICGFVCTQKGNLLRHIKL [46L_47Y_49P_50I_52G_53F_54V_55C_67L_, Q9UKT9], for which the “log2 fold change of degron read counts” value under setting [1] worked out at 3.29, the “log2 fold change of degron read counts” value under setting [2] worked out at 3.49, the “log2 fold change of degron read counts” value under setting [3] was 2.29 and the “log2 fold change of degron read counts” value (compound: thalidomide) turned out to be 1.2.
